Results filed as inconclusive are left out. Entries that show only a call come without a potency. Unmarked numbers belong to inactive results. Activity calls are given as the source filed them. Unless noted, calls come from the whole dose curve; as a rule, active = well fitted curve in the direction sought with a large enough effect in the repeat runs; inconclusive = weak or mixed curves; inactive = no such curve, though single readings can be large; an effect the other way counts as inactive or inconclusive.
Assays:
[1] = target: Luciferin 4-monooxygenase (Photinus pyralis) (UniProt P08659); test: qHTS assay to identify small molecule inhibitors of firefly luciferase (AID 1224835); note: nearly all actives have a fitted effect of over 25% in size; note: potency is the fitted concentration of half-maximal effect
Sequence of Luciferin 4-monooxygenase (Photinus pyralis) (P08659 whole entry, looked up): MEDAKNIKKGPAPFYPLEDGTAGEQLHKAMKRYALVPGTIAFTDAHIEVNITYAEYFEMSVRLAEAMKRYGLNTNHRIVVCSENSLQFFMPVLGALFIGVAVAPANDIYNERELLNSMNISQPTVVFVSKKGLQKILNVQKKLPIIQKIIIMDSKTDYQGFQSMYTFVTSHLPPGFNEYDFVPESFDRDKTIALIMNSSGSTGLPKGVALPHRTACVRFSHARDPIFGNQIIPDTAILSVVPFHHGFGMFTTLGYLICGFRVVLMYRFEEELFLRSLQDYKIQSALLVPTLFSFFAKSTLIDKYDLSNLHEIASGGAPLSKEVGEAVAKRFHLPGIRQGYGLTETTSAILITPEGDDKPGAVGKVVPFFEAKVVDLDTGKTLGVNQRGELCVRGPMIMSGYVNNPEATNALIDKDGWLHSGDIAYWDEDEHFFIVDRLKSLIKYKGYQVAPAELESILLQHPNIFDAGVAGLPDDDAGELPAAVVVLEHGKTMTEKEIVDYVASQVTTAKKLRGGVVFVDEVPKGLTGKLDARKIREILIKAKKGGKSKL
Summary of the method: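 Biochemical qHTS: compounds run as interplate titrations against purified firefly enzyme, with D-luciferin and ATP each at its KM concentration. Light output recorded by CCD imaging.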

[2] = qHTS assay to identify small molecule agonists of the constitutive androstane receptor (CAR) signaling pathway - cell viability counter screen (AID 1224836); note: nearly all actives have a fitted effect of over 45% in size; note: potency is the fitted concentration of half-maximal effect
Summary of the method: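 Double-stable HepG2 hepatoma cells (hCAR plus CYP2B6-2.2kb) are treated for 23 h at 37 C with test compounds in 15-point concentration series. PK11195 at 0.75 uM final is co-added. Cell viability is quantified by CellTiter-Fluor.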

[3] = qHTS assay to identify small molecule antagonists of the constitutive androstane receptor (CAR) signaling pathway - cell viability counter screen (AID 1224837); note: nearly all actives have a fitted effect of over 45% in size; note: potency is the fitted concentration of half-maximal effect
Summary of the method: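 In quantitative HTS format, compounds at 15 concentrations were applied to HepG2 cells double-transfected with hCAR and CYP2B6-2.2kb under 50 nM CITCO stimulation; live-cell protease activity was read after 23 hr via CellTiter-Fluor.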

[4] = target: Nuclear receptor subfamily 1 group I member 3 (Homo sapiens) (UniProt Q14994); test: qHTS assay to identify small molecule antagonists of the constitutive androstane receptor (CAR) signaling pathway (AID 1224838); note: nearly all actives have a fitted effect of over 40% in size; note: potency is the fitted concentration of half-maximal effect
Sequence of Nuclear receptor subfamily 1 group I member 3 (Homo sapiens) (Q14994 whole entry, looked up): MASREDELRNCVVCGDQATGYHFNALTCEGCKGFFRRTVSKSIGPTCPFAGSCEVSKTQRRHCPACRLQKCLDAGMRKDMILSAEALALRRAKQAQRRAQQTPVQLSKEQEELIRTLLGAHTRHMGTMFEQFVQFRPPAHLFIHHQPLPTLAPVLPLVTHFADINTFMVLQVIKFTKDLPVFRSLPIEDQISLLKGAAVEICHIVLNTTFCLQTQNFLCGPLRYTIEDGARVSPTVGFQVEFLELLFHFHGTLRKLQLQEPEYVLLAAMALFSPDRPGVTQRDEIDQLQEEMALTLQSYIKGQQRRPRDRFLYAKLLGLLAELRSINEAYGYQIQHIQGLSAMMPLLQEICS
Summary of the method: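 CITCO-stimulated (50 nM final) HepG2 cells stably transfected with hCAR and CYP2B6-2.2kb luciferase were exposed to compounds at 15 concentrations for 24 h at 37 C/5% CO2. A luciferase reagent was added and luminescence recorded after 30 min.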

[5] = target: Nuclear receptor subfamily 1 group I member 3 (Homo sapiens) (UniProt Q14994); test: qHTS assay to identify small molecule agonists of the constitutive androstane receptor (CAR) signaling pathway (AID 1224839);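 note: HepG2 cells stably carrying human CAR and a CYP2B6 luciferase reporter; series mostly up to about 92 µM; nearly all actives have a fitted effect of over 15% in size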
Summary of the method: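 Readout: firefly luciferase luminescence via ONE-Glo. System: HepG2 double-stable for hCAR and CYP2B6-2.2kb. Conditions: 15-point compound titration, PK11195 at 0.75 uM final, 24 h incubation.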

[6] = qHTS assay to identify small molecule antagonists of the estrogen related receptor signaling pathway with the pleiotropic PPARgamma coactivator (PGC) from Tox21 10K library - cell viability counter screen (AID 1224840; active = well fitted cell-killing curve with a large enough effect in the repeat runs, not every such curve was filed as active; note: nearly all actives have a fitted effect of over 40% in size)
Summary of the method: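 Viability counter screen, PGC/ERR cells: 17.5 h compound exposure at 37 C, CellTiter-Fluor fluorescence endpoint.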

[7] = qHTS assay to identify small molecule agonists of the hypoxia (HIF-1) signaling pathway - cell viability counter screen (AID 1224844; calls by dose curve; note: nearly all actives have a fitted effect of over 50% in size; note: potency is the fitted concentration of half-maximal effect)
Summary of the method: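 Same wells as the HIF-1 reporter screen; ME-180 cells carrying HRE-bla, 17 hr treatment at 37C; CellTiter-Glo luminescence read after 30 min at room temperature.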

[8] = target: Thyrotropin receptor (Homo sapiens) (UniProt P16473); test: qHTS assay to identify small molecule agonists of the thyroid stimulating hormone receptor (TSHR) signaling pathway (AID 1224843; calls by dose curve; note: nearly all actives have a fitted effect of over 45% in size)
Sequence of Thyrotropin receptor (Homo sapiens) (P16473 whole entry, looked up): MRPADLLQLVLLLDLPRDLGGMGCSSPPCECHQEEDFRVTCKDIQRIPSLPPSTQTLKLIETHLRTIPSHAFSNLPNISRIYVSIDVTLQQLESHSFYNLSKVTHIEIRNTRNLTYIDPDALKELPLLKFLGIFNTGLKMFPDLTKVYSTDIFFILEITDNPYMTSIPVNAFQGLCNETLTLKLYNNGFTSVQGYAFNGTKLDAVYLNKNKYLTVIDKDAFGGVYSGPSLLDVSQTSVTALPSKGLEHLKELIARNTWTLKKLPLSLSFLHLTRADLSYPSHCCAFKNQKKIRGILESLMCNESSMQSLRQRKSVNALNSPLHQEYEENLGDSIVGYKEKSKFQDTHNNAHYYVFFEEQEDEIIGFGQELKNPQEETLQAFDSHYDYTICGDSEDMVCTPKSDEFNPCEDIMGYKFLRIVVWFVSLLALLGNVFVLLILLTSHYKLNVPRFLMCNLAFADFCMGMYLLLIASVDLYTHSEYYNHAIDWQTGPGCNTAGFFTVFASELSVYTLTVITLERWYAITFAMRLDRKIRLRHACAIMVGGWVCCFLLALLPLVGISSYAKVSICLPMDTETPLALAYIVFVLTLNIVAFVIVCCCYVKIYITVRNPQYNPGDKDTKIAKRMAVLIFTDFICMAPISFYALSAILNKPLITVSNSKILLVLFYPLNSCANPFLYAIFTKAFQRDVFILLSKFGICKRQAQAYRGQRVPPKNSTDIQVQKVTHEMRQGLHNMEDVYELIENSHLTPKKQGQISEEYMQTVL
Summary of the method: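 HEK293/TSHR, 800 cells/well; cpd 30 min RT; add cAMP-d2 + anti-cAMP-cryptate, 1 h RT; fluorescence read on plate reader. 15-pt titration, n=3.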

[9] = qHTS assay to identify small molecule antagonists of the estrogen related receptor signaling pathway with the pleiotropic PPARgamma coactivator (PGC) from Tox21 10K library (AID 1224841; call rule not given here; note: actives are mostly falling curves and most rising ones were filed inactive; nearly all actives have a fitted effect of over 50% in size; note: potency is the fitted concentration of half-maximal effect)
Summary of the method: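 In the PGC/ERR line, DMSO solutions of test chemicals are pin-delivered to 2,000 cells/well six hours after dispensing. Following eighteen hours' incubation, One-Glo reagent is added and luminescence recorded.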

[10] = qHTS assay to identify small molecule agonists of the estrogen related receptor signaling pathway with the pleiotropic PPARgamma coactivator (PGC) from Tox21 10K library (AID 1224842); note: nearly all actives have a fitted effect of over 15% in size
Summary of the method: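 PGC/ERR reporter cell line, 2,000 cells per well, incubated 6 h at 37 C before 23 nL compound in DMSO was added. After 18 h at 37 C, One-Glo luminescence read following 30 min at room temperature.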

Row | Compound | Potency [1] | Potency [2] | Potency [3] | Potency [4] | Potency [5] | Potency [6] | Potency [7] | Potency [8] | Potency [9] | Potency [10]
1 | Cc1cccc(C(C)(C)C)c1O | inactive | inactive | inactive | inactive | inactive | inactive | inactive |  |  | 
2 | NCCCN(CCO)CCO | inactive | inactive | inactive | inactive | inactive | inactive | inactive | inactive |  | 
3 | CCOC(=O)[C@H](CCc1ccccc1)N[C@H]1CCc2ccccc2N(CC(=O)O)C1=O | inactive | inactive | inactive | inactive | inactive |  | inactive | inactive |  | 
4 | O=C(O)[C@@H]1[C@H]2C[C@H]3c4[nH]c5ccccc5c4CCN3C[C@@H]2CC[C@@H]1O | inactive | inactive | inactive | inactive | inactive |  | inactive | inactive | inactive | inactive
5 | N#Cc1c(F)cccc1F | inactive | inactive | inactive | inactive | inactive | inactive | inactive | inactive |  | 
6 | NC(N)=NN=C(/C=C/c1ccc([N+](=O)[O-])o1)/C=C/c1ccc([N+](=O)[O-])o1 | 27.5 µM (active) | 3.35 µM (active) | 2.37 µM (active) | 2.98 µM (active) | inactive |  | 8.49 µM (active) | inactive | 6.68 µM (active) | 
7 | COC(Cc1ccccc1)OC | inactive | inactive | inactive | inactive | inactive |  | inactive | inactive |  | 
8 | CC(C)(C)C1CCCCC1O (stereo unspecified) | inactive | inactive | inactive | inactive | inactive | inactive | inactive | inactive |  | 
9 | O=C1CCCCCO1 | inactive | inactive | inactive | inactive | inactive | inactive | inactive | inactive |  | 
10 | Cc1cccc(Oc2ccccc2)c1 | inactive | inactive | inactive | inactive | inactive |  |  | inactive | 53.1 µM (active) | inactive
11 | O=C(O)/C=C/c1cnc[nH]1 | inactive | inactive | inactive | inactive | inactive | inactive | inactive | inactive |  | 
12 | ClC(Cl)(Cl)c1ccc(C(Cl)(Cl)Cl)cc1 | inactive | inactive | inactive | inactive | inactive | inactive | inactive | inactive |  | 
13 | Cc1ncsc1CCO | inactive | inactive | inactive | inactive | inactive | inactive | inactive | inactive |  | 
14 | O=C(Nc1ccccc1)OCC(CN1CCCCC1)OC(=O)Nc1ccccc1 (stereo unspecified) | inactive | inactive | inactive | inactive | inactive | inactive | inactive | inactive |  | 
15 | N#CCCNCCC#N | inactive | inactive | inactive | inactive | inactive | inactive | inactive | inactive |  | 
16 | C=CC[N+]1([C@H]2C[C@H]3[C@@H]4CC[C@H]5C[C@H](OC(C)=O)[C@@H](N6CCCCC6)C[C@]5(C)[C@H]4CC[C@]3(C)[C@H]2OC(=O)CC)CCCCC1 | inactive | inactive | inactive | inactive | inactive | inactive | inactive | inactive |  | 
17 | O=[N+]([O-])c1cc[n+]([O-])cc1 | inactive | 30.6 µM (active) | 30.6 µM (active) | 43.3 µM (active) | inactive |  | inactive |  |  | 
18 | CCCCCCCC/C=C\CCCCCCCC(N)=O | inactive | inactive | inactive | inactive | inactive |  | inactive | inactive | inactive | inactive
19 | CN(C)CC[C@@H](c1ccc(Br)cc1)c1ccccn1 | inactive | inactive | inactive | inactive | inactive | inactive | inactive |  |  | 
20 | CCCCOC(=O)c1ccccc1C(=O)OCC(CC)CCCC (stereo unspecified) | inactive | inactive | inactive | inactive | inactive | inactive | inactive | inactive |  | 
21 | Cc1cc(C)c(S(=O)(=O)O)cc1N=Nc1cc(S(=O)(=O)O)c2ccccc2c1O | 1.42 µM (active) | 61.1 µM (active) | 61.1 µM (active) | inactive | inactive |  | inactive | inactive |  | 
22 | CC(=O)N(CC(=O)N(C)C)c1ccccc1 | inactive | inactive | inactive | inactive | inactive |  | inactive | inactive | inactive | inactive
23 | CC(C)CCCC(C)CCO (stereo unspecified) | inactive | inactive | inactive | inactive | inactive |  | inactive | inactive |  | 
24 | CC(=O)OCCc1ccccc1 | inactive | inactive | inactive | inactive | inactive | inactive | inactive | inactive |  | 
25 | O=C(NS(=O)(=O)/C=C/c1cccs1)c1ccc(F)cc1Br | inactive | inactive | inactive | inactive | inactive | inactive | inactive |  |  | 
26 | Nc1ccc(C(=O)N2CC3CC(CN(Cc4ccccc4)C3)C2)cc1 | inactive | inactive | inactive |  | inactive | inactive | inactive | inactive |  | inactive
27 | C[C@H](CCC(=O)O)[C@H]1CC[C@H]2[C@@H]3[C@H](O)C[C@@H]4C[C@H](O)CC[C@]4(C)[C@H]3CC[C@]12C | 79.9 µM (active) | inactive | inactive | inactive |  | inactive |  | inactive | inactive | 
28 | O=S(=O)(O)c1ccc(O)c2ncccc12 | inactive | inactive | inactive | inactive |  | inactive | inactive | inactive |  | 
